Inconclusive results are not listed. Active and inactive are the calls of the source. Unless noted, the call rests on the fitted dose curve; in most records, active means well fitted curve in either direction with a large enough effect (not every such curve was filed as active); inconclusive means small, poorly fitted or top-dose-only effect, or another doubt; inactive means flat fitted curve, though single readings scatter.
How the values were obtained:
[1] = AP1 Signaling Pathway (AID 357); details: ME-180 AP-1-bla reporter, EGF-induced, beta-lactamase ratio, 5 h; at 7.69 µM (top of the series) unless noted;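 further: ME-180 reporter cells stimulated with EGF at its EC50 level; on the % scale 0 is the no-effect control and ±100 the full control effect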
Method in brief: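 Titration-series screen for positive or negative modulators of EC50 EGF-induced signaling in ME-180 cells carrying an AP-1-driven beta-lactamase reporter. After 5 hours at 37 degrees Celsius, CCF4 460nm/530nm emission ratio gave %Activity; AC50 values derived.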

[2] = Stat Signaling Pathway (AID 446); details: ME-180 SIE beta-lactamase reporter, IL-6 stimulated, 5 h; at 7.69 µM (top of the series) unless noted;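 further: ME-180 cervical cancer cells given 40 pM IL-6 alongside compound; SIE-controlled beta-lactamase reporter measured as 460/530 nm FRET emission ratio; on the % scale 0 is the no-effect control and ±100 the full control effect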
Method in brief: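 ME-180 SIE-bla cells; overnight plating; cpd + IL-6 40 pM, 5 h, 37 C; LiveBLAzer 2.5 h RT; 460/530 nm emission ratio. Normalized to 300 pM IL-6 and 125 nM JAK inhibitor controls.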

[3] = biological target: Glucocorticoid receptor (Homo sapiens) (UniProt P04150); test: GR-EFC Redistribution (AID 451; calls by dose curve; further: potency means the concentration at half of the fitted maximal effect); details: CHO-K1 GR-EFC translocation, beta-gal luminescence, 2 h
Sequence of Glucocorticoid receptor (Homo sapiens) (P04150 whole entry, looked up, the tested form may be a part): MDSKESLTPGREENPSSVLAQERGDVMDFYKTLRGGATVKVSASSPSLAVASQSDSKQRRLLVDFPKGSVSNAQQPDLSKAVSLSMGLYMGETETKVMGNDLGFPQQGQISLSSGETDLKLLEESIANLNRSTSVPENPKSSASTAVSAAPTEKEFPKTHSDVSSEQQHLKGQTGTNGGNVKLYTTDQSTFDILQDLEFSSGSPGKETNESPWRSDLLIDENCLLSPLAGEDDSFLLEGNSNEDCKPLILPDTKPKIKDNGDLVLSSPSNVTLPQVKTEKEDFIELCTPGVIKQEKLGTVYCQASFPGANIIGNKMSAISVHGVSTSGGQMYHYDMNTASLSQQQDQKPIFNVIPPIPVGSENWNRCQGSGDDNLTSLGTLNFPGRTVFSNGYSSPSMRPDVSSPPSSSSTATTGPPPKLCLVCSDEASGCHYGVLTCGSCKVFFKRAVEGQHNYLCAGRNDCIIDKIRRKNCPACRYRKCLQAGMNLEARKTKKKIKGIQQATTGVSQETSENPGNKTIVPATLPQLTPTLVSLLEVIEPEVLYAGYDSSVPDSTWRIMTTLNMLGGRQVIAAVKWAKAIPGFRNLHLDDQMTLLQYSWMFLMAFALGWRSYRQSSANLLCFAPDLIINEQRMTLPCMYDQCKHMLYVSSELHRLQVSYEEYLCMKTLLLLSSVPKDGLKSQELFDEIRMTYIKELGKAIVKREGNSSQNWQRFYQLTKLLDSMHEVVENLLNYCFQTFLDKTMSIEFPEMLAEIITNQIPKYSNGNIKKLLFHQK
Method in brief: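 CHO-K1 cells stably expressing nuclear-localized β-gal enzyme acceptor and GR fused C-terminally to the enzyme donor fragment; ligand-driven nuclear translocation restores β-gal by complementation. Compounds titrated up to 46 uM final, 2 h at 37 °C; luminescence read.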

[4] = biological target: Mitogen-activated protein kinase 10 (Mus musculus) (UniProt Q61831); test: JNK3 AlphaScreen Assay (AID 530);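 further: kinase came from lysate of stimulated human HepG2 cells; signal reports phosphorylation of biotinylated GST-cJun 1-79 at Ser73 with 10 µM ATP; on the % scale 0 is the no-effect control and ±100 the full control effect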
Method in brief: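 JNK3 came from HepG2 lysates pre-activated with IL-1beta and TNF-alpha and phosphorylated biotinylated GST-cJun (1-79) at 10 uM ATP, pH 7.6, room temperature. Compounds were titrated. AlphaScreen signal used anti-phospho-cJun (Ser73) antibody.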

[5] = biological target: 3',5'-cyclic-AMP phosphodiesterase 4B (Homo sapiens) (UniProt Q07343); test: qHTS Assay for Inhibitors of PDE-IV (AID 607; active means well fitted activation curve with a large enough effect in the main read-out, with a control signal flat, not every such curve was filed as active; further: % of control where 0% means no effect)
Sequence of 3',5'-cyclic-AMP phosphodiesterase 4B (Homo sapiens) (Q07343 whole entry, looked up): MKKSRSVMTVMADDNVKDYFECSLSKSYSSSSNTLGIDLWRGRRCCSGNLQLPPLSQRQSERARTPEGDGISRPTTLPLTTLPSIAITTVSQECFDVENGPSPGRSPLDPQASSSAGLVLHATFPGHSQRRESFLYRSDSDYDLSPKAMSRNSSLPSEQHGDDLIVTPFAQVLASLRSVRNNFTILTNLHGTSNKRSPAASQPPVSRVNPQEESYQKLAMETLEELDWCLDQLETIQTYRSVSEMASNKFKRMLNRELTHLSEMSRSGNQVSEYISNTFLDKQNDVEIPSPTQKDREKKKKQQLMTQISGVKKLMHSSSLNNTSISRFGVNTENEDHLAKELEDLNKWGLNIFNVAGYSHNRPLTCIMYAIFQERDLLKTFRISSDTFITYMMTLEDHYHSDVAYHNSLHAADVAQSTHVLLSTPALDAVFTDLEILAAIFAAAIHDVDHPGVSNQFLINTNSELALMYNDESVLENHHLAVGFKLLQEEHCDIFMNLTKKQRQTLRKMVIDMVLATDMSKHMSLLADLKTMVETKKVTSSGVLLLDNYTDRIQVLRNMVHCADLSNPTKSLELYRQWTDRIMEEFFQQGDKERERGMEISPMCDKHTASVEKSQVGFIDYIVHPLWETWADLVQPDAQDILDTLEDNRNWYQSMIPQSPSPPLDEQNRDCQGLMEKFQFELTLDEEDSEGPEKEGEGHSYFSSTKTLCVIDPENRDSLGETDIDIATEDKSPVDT
Method in brief: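 ACTOne HEK293 cells carry a modified cAMP-gated CNG channel and express endogenous PDE4; plated 1000 cells/well, compounds up to 22.9 uM final. Membrane-potential dye fluorescence (ex 535/em 590) was read; parental cells received 10 uM forskolin + 100 uM RO 20-1724.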

[6] = qHTS Assay for Lipid Storage Modulators (AID 1519; calls by dose curve); details: Drosophila S3 cells, BODIPY lipid droplet/cell ratio, laser cytometry, cells loaded with oleic acid; for activity change, negative = inhibition: at 57.5 µM (top of the series)
Method in brief: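 Cells seeded at 5,000 per well were treated with compounds over a concentration series and loaded with oleic acid (400 uM, as added). Lipid droplet fluorescence (488 nm excitation, 500-530 nm channel) was read by laser-scanning cytometry and normalized to 20 uM Triacsin C.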

[7] = Primary qHTS for small molecule stabilizers of the endoplasmic reticulum resident proteome: Secreted ER Calcium Modulated Protein (SERCaMP) assay (AID 1508630; active means well fitted curve in the direction sought with a large enough effect; an effect the other way counts as inactive or inconclusive; further: on the % scale 0 is the no-effect control and ±100 the full control effect)
Method in brief: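 GLuc-SERCaMP-expressing SH-SY5Y cells, pretreated 16 h with compound, are challenged with thapsigargin to empty ER calcium stores; after 4 h, coelenterazine is added directly to the medium and luminescence is imaged.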

[8] = NFAT Signaling Pathway (AID 444); details: Jurkat NFAT-bla M1, carbachol, beta-lactamase ratio, 5 h; at 7.69 µM (top of the series) unless noted
Method in brief: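 Jurkat cells carrying an NFAT-driven β-lactamase reporter and co-transfected muscarinic M1 receptor were treated with compound plus carbachol (1 uM final, an EC50 level) for 5 h at 37 °C. CCF4 loading followed for 1 h at RT; 460/530 nm ratio gave %activity.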

[9] = biological target: Glucocorticoid receptor (Homo sapiens) (UniProt P04150); test: GR-GFP Redistribution (AID 450;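 active means compounds whose dose series gives a full or clear partial fitted curve of increased nuclear translocation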; further: potency means the concentration at half of the fitted maximal effect); details: U2OS GR-GFP nuclear translocation, laser cytometry, 2 h
[10] = Confirmation and Secondary Assay for Modulators of Hemoglobin Beta Chain Splicing at IVS2 654 locus (AID 910; active means well fitted curve in the direction sought with a large enough effect; an effect the other way counts as inactive or inconclusive;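 further: per-well total GFP intensity by laser scanning cytometry after 2-day treatment; % of control where 0% means no effect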)
Method in brief: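 HeLa cells stably carrying EGFP interrupted by mutant beta-globin IVS2-654 intron (CMV-driven) were treated with compound for 2 days at 37C; corrected splicing was scored as total peak GFP intensity per well (488 nm excitation, 500-520 nm emission).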

[11] = biological target: Cytochrome P450 1A2 (Homo sapiens) (UniProt P05177); test: p450-cyp1a2 (AID 410; calls by dose curve; further: potency means the concentration at half of the fitted maximal effect;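 on activity change, negative = inhibition: -100% = full effect of reference inhibitor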)
Sequence of Cytochrome P450 1A2 (Homo sapiens) (P05177 whole entry, looked up): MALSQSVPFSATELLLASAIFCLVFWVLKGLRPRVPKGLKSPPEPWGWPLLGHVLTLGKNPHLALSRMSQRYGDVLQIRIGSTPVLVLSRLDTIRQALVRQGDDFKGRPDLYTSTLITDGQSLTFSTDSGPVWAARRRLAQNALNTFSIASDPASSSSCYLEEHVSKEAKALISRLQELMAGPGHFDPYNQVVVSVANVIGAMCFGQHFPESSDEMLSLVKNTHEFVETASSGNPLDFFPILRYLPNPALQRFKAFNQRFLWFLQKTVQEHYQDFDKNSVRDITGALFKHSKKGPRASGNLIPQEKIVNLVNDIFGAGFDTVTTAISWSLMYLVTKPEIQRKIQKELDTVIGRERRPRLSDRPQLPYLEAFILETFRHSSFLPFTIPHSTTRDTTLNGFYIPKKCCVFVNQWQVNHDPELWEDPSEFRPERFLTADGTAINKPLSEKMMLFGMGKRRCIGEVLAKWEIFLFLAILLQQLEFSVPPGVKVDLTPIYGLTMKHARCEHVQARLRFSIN
Method in brief: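 Inhibition was calculated relative to 57 uM furafylline (full inhibition). The reaction used human CYP1A2 at 20nM with Luciferin-ME at its Km, 100uM, driven by an NADPH-regenerating system for 60 min at room temperature.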

[12] = biological target: Cytochrome P450 3A4 (Homo sapiens) (UniProt P08684); test: qHTS Assay for Inhibitors and Substrates of Cytochrome P450 3A4 (AID 884; active means well fitted curve in the direction sought with a large enough effect; an effect the other way counts as inactive or inconclusive; further: potency means the concentration at half of the fitted maximal effect; nearly all actives have a fitted effect of over 50% in size)
Sequence of Cytochrome P450 3A4 (Homo sapiens) (P08684 whole entry, looked up): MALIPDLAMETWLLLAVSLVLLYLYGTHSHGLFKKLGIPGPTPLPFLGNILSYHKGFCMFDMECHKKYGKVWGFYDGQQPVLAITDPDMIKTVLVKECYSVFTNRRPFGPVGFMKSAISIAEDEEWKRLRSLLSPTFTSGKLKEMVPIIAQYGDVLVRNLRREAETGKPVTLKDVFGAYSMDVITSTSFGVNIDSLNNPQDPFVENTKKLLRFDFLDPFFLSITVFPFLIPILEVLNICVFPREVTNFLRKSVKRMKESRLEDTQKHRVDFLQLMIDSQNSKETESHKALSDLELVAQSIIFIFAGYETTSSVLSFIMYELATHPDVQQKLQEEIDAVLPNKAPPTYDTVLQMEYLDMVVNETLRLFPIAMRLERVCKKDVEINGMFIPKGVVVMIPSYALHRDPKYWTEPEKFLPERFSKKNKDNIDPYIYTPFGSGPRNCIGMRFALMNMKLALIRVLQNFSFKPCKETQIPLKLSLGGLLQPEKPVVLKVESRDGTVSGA
Method in brief: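 20 nM human CYP3A4 with 25 uM Luciferin-PPXE (at KM) in 200 mM KPO4, preincubated 10 min with compound; NADPH regeneration started a 60 min RT reaction. Luciferin detected by luminescence, normalized to 57 uM ketoconazole as full inhibition.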

[13] = biological target: Cytochrome P450 3A4 (Homo sapiens) (UniProt P08684); test: qHTS Assay for Activators of Cytochrome P450 3A4 (AID 885; active means well fitted curve in the direction sought with a large enough effect; an effect the other way counts as inactive or inconclusive; further: nearly all actives have a fitted effect of over 65% in size)
Method in brief: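 20nM CYP3A4 + 25uM Luciferin-PPXE (=KM), 200mM KPO4; cpd 10 min RT; NADPH regen, 60 min RT; stop w/ detection buffer, 20 min; luminescence. Normalized to 57 uM ketoconazole.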

[14] = Confirmation and Secondary Assay for Modulators of Hemoglobin Beta Chain Splicing at IVS2 705 locus (AID 930; active means well fitted curve in the direction sought with a large enough effect; an effect the other way counts as inactive or inconclusive;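 further: HeLa cells stably expressing the EGFP-705 splicing reporter; % of control where 0% means no effect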)
Method in brief: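 Restored EGFP fluorescence after 2-day compound exposure reports splicing correction in IVS2-705 EGFP reporter HeLa cells; positive control was 500 nM splice-blocking PNA oligo. Signal measured as well total peak GFP intensity (488 nm excitation).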

[15] = biological target: Cytochrome P450 2D6 (Homo sapiens) (UniProt P10635); test: qHTS Assay for Inhibitors and Substrates of Cytochrome P450 2D6 (AID 891; active means well fitted curve in the direction sought with a large enough effect; an effect the other way counts as inactive or inconclusive; further: potency means the concentration at half of the fitted maximal effect; nearly all actives have a fitted effect of over 60% in size)
Sequence of Cytochrome P450 2D6 (Homo sapiens) (P10635 whole entry, looked up): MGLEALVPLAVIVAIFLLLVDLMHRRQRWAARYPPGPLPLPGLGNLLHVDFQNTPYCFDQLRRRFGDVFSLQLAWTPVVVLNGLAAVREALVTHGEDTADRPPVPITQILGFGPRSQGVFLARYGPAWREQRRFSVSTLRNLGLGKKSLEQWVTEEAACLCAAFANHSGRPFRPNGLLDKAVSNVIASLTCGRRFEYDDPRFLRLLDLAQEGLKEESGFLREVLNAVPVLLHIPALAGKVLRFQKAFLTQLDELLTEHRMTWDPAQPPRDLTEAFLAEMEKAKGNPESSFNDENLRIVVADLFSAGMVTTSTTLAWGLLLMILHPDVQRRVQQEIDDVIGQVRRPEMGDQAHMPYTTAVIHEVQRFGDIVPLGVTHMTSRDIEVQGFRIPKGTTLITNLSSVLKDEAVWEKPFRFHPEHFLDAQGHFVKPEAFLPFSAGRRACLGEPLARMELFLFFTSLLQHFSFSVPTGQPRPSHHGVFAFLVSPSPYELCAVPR
Method in brief: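 Human CYP2D6 (5 nM) with 30 uM Luciferin-ME EGE (at Km) in 100 mM KPO4, compound preincubated 10 min, then NADPH regeneration system for 60 min at room temperature. Luciferin read by luminescence; normalized to 1.43 uM quinidine.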

[16] = measured here: cell count channel max response
[17] = measured here: lipid channel max response

Cc1noc(C)c1C(=O)N1CCC2(CC1)CN(c1ccccn1)C2
6.89%: max response [6, 16]
15.4%: max response [6, 17]
inactive: activity change, negative = inhibition [1] 23.5% | activity, negative = inhibition [2] 3.57% | Potency [3] > 46 µM | Potency [4] | Potency [5] | activity change, negative = inhibition [6] 4.72% | outcome [7]

COc1ccc(CNc2nc(-c3ccoc3)nc3ccccc23)c(OC)c1
2.43%: max response [6, 17]
inactive: activity change, negative = inhibition [1] -10.8% | activity change, negative = inhibition [8] -8.73% | activity, negative = inhibition [2] 6.96% | Potency [9] > 46 µM | Potency [3] > 46 µM | Potency [4] | Potency [5] | Potency [10] | activity change, negative = inhibition [6] 11% | outcome [7]
-6.93%: max response [6, 16]

Cc1nc2cnc(N3CCNCC3)nc2n(CCC#N)c1=O
inactive: activity change, negative = inhibition [1] -1.38% | activity change, negative = inhibition [8] -8.3% | activity, negative = inhibition [2] -12.7% | Potency [9] > 9.22 µM | Potency [3] > 46 µM | Potency [4] | Potency [5] | activity change, negative = inhibition [6] 4.65% | outcome [7]
11.9%: max response [6, 16]
19.3%: max response [6, 17]

Cn1cccc1C(=O)N1CCC2(CCCN(c3ccncc3)C2)CC1
inactive: activity change, negative = inhibition [1] 11.9% | activity, negative = inhibition [2] 0.921% | Potency [3] > 46 µM | Potency [4] | Potency [5] | activity change, negative = inhibition [6] 5.74% | outcome [7]
8.08%: max response [6, 16]
18.3%: max response [6, 17]

O=C(c1ccncc1)N1CCC2(CC1)CCN(c1ccc(-c3ccccc3)cc1)CC2
2.35%: max response [6, 17]
inactive: activity change, negative = inhibition [1] -18.3% | activity, negative = inhibition [2] -9.73% | Potency [3] > 46 µM | Potency [4] | Potency [5] | activity change, negative = inhibition [6] 0.379% | outcome [7]
-2.77%: max response [6, 16]

Cc1cnc(CNc2nc(-c3ccc(N(C)C)cc3)nc3ccccc23)cn1
inactive: activity change, negative = inhibition [1] -17% | activity, negative = inhibition [2] 7.71% | Potency [9] > 46 µM | Potency [3] > 46 µM | Potency [4] | Potency [5] | Potency [13] | Potency [10] | outcome [14] | activity change, negative = inhibition [6] 11.9% | outcome [7]
active: Potency [11] 3.16 µM | Potency [12] 5.01 µM
13.6%: max response [6, 16]
26%: max response [6, 17]

COc1ccccc1CN1CC2(CCN(C(=O)c3ccncc3)CC2)C1
-17.3%: max response [6, 17]
inactive: activity change, negative = inhibition [1] -0.483% | Potency [11] | activity, negative = inhibition [2] -1.82% | Potency [3] > 46 µM | Potency [4] | Potency [5] | Potency [13] | activity change, negative = inhibition [6] -2.12% | outcome [7]
active: Potency [15] 0.794 µM
-19.5%: max response [6, 16]

— PubChem BioAssay (NCATS)
